Screening results as filed in PubChem BioAssay.
HP1b chromo inh = blocks HP1-beta chromodomain binding to methylated histone tails. AlphaScreen HP1-beta / biotin-H3K9me3 peptide binding. Potency, µM (doses to about 114 µM), usual class: inhibitors. hit rate 0.56% among 390,000. AID 540317; further: nearly all actives have a fitted effect of over 70% in size
Target sequence (P83916 whole entry, looked up): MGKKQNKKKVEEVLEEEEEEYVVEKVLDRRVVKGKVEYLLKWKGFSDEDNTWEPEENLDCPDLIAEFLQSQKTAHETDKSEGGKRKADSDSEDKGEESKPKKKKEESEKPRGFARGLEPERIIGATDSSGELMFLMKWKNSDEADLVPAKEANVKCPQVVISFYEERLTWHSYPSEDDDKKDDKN
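AlphaScreen: HP1-beta (50 nM) preformed 30 min with biotin-H3(1-18)K9me3 peptide (50 nM) in PBS pH 7.4, 0.01% Tween-20. Compound added for 30 min at RT, then streptavidin donor/nickel chelate acceptor beads (10 ug/mL) for 30 min.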
GLS inh = inhibitors of human glutaminase (GLS) | Potency, µM (titrated, usually from 45.5 µM), usual class: inhibitors | O94925 | GLS enzymatic activity, qHTS titration | hit rate 0.21% among 410,000
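Enzyme dispensed in phosphate buffer (45 mM, pH 8.2, 0.02% Tween-20), compounds pinned in, then 1 mM L-glutamine solution and the glutamate oxidase–HRP–Amplex Red mix added; fluorescence read immediately and again after 30 min at room temperature.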
G9a inh = G9a (human) methyltransferase inhibition. Potency, µM (highest dose often 102 µM), usual class: inhibitors. hit rate 8.8% among 350,000. G9a H3K9 monomethylation, AlphaScreen, 2 h. AID 504332. Q96KQ7; further: nearly all actives have a fitted effect of over 75% in size
Target sequence (Q96KQ7 913-1193 limits assumed): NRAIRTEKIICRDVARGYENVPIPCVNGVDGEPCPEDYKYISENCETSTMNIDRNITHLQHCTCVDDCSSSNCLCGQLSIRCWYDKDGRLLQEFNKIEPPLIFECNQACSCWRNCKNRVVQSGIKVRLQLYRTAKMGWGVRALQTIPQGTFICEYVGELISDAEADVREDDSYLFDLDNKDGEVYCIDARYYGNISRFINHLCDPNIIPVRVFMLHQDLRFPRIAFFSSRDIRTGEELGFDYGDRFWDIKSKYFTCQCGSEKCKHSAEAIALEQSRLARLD
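Compounds were preincubated with 20 nM G9a for 15 min, after which biotinylated H3K9 peptide (500 nM) and SAM (20 uM) started a 2 h room-temperature reaction. Monomethylated product was quantified by antibody-based AlphaScreen chemiluminescence.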
BAZ2B block = blocks human BAZ2B | Q9UIF8 | AlphaScreen BAZ2B-H3K14Ac peptide displacement | Potency, µM (doses to about 114 µM), hits mostly inhibitors | hit rate 4.4% among 360,000 | AID 504333; further: nearly all actives have a fitted effect of over 60% in size
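Multi-concentration screen (max 110 uM) measuring displacement of acetylated histone H3 peptide from BAZ2B by AlphaScreen, using 50 nM protein, 50 nM peptide and 10 ug/mL streptavidin donor plus Ni-chelate acceptor beads.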
JMJD2A Tudor inh = inhibitors of human JMJD2A Tudor domain | O75164 | AlphaScreen JMJD2A-Tudor / H3K4me3 peptide binding | Potency, µM (top dose mostly 114 µM), hits mostly inhibitors | hit rate 4.4% among 390,000; further: nearly all actives have a fitted effect of over 50% in size
Hits are given with their value; - = inactive; ? = inconclusive; . = not tested or not shown; [ ] = another dose, or the depositor's remark. Compounds with a hit are over-represented: about 10% of the library has one in this group of screens. The call rests on the fitted dose curve; in most records, active means well fitted curve in the direction sought with a large enough effect; inconclusive means small, poorly fitted or top-dose-only effect, or another doubt; inactive means no such curve, though single readings can be large; an effect the other way counts as inactive or inconclusive.

SMILES	HP1b chromo inh	GLS inh	G9a inh	BAZ2B block	JMJD2A Tudor inh
S=c1[nH]nc(COc2ccccc2)n1/N=C/c1ccncc1	-	-	?	-	25µM
O=C1N(Cc2cccc(Cl)c2)C[C@@H]2C[C@@H](c3cccn3-c3cccnc3)N3CCC[C@@]123	-	-	50.1µM	?	?
Cc1onc(-c2ccccc2)c1C(=O)Nc1ncc([N+](=O)[O-])s1	-	-	45µM	-	-
N#Cc1c(NC(=O)c2cc([N+](=O)[O-])ccc2N2CCOCC2)sc2c1CCCC2	-	-	?	56.2µM	?
CCOC(=O)c1nn(-c2ccc(C)cc2)c(=O)c2c(N)scc12	-	-	1.3µM	?	?
O=C(CN1C(=O)NC2(CCCCC2)C1=O)NCc1ccc2c(c1)OCO2	-	-	-	-	-
Cc1ccc(S(=O)(=O)N2CCC(=O)N([C@H](COCc3ccc(Cl)c(Cl)c3)Cc3ccccc3)CC2)cc1	.	-	.	.	.
CCCCOCCCNC(=O)C[C@@H]1C[C@@]2(C(=O)OCC)CCC=C2N(Cc2cccc3ccccc23)C1=O	.	-	.	.	.
CCOc1ccccc1N=Nc1c(C)[nH]n(-c2ccccc2)c1=O	?	-	.	?	45µM
COc1cccc(C(=O)NCCS(=O)(=O)N2CCC(C)CC2)c1	-	-	35µM	-	-
O=C(CCCCC(=O)NNC(=O)COc1ccccc1)NNC(=O)COc1ccccc1	-	-	35µM	-	-
COc1ccc2oc(=O)c(C(=O)Nc3ccccc3C)cc2c1	-	-	-[0.501 µM]	50µM	-
COc1cc2c(cc1CNC[C@H]1O[C@@H](n3cnc4c(N)ncnc43)[C@H](O)[C@@H]1O)OCO2	-	-	.	.	-
O=S(=O)(c1c(F)cccc1F)N1CCN(C(=S)NCc2ccc3c(c2)OCO3)CC1	-	-	32µM	-	-
C/C(=N\NS(=O)(=O)c1ccc([N+](=O)[O-])cc1)c1cccs1	-	-	45µM	?	?
CCOC(=O)c1c(C)n(C(=O)c2ccco2)c(=O)n1C(=O)c1ccco1	-	-	56µM	-	-
O=C(CN1CCCCC1)N/N=C/c1cccc(C(F)(F)F)c1	-	-	.	.	-
COc1ccc(CNC(=O)Cn2c(=O)cc(-c3ccccc3)c3c(C)nn(C)c32)cc1	-	-	-	-	-
CC(=O)c1cnc(-c2ccccn2)s1	-	?	31.6µM	-	-
Cc1ccc(/C=C/C(=O)NCCc2c[nH]c3ccccc23)o1	?	-	45µM	.	-
O=C(CC12CC3CC(CC(C3)C1)C2)NC(=S)N1CCCCC1	?	-	11µM	-	-
CCOC(=O)Cn1c(=O)n(CC2CCCO2)c2nc(-c3ccccc3F)nc(C(N)=O)c21 (stereo not given)	-	-	-	-	-
C#CCOCCOCCOCCNc1nc(N2CCN(C(=O)[C@H](CCC(=O)O)n3cc(C(N)Cc4ccc(O)cc4)nn3)CC2)nc(N2CCN(C(=O)[C@H](Cc3cc4ccccc4[nH]3)n3cc(C(N)[C@H](C)CC)nn3)CC2)n1 (stereo not given in full)	-	-	-[12.7 µM]	50µM	45µM
Cc1ccc(OCC(=O)NNC(=S)NC(=O)C2CCCCC2)c(C)c1	-	-	18µM	-	-
COc1ccccc1NC(=O)N(C)C[C@@H]1OCc2cnnn2CCCC(=O)N([C@@H](C)CO)C[C@H]1C	.	-	.	.	.
SMILES	HP1b chromo inh	GLS inh	G9a inh	BAZ2B block	JMJD2A Tudor inh
O=C(CCCN1C(=O)/C(=C/c2cccs2)SC1=S)Nc1cccc(O)c1	?	-	28µM	?	40µM
Brc1ccc2nc(-c3c[nH]c4ccccc34)cn2c1	?	-	50µM	45µM	?
COc1ccc(C(=O)N2CCN(Cc3ccccc3C(F)(F)F)CC2)cc1	?	-	20µM	?	25.1µM
Cc1ccc(Nc2nc3c(S(=O)(=O)c4ccccc4)nnn3c3ccsc23)c(C)c1	-	-	-	?	-
CC(=O)N1CCN(C(=O)CNC(=O)c2ccc(C)s2)CC1	-	-	.	.	-
Cc1c(Cl)cccc1-n1ncc(C(=O)NC2CCCC2)c1C1CCN(C(=O)OC(C)(C)C)CC1	-	-	-	-	-
O=C(NCC1CCCO1)c1sc(=S)n2c1[nH]c(=O)c1ccc(C(=O)N3CCCCC3)cc12 (stereo not given)	-	-	44.7µM	?	?
CCOC(=O)[C@@H](NC(=O)/C=C/[C@H]1O[C@@H](n2ccc(=O)[nH]c2=O)[C@H](O)[C@@H]1O)C(C)C	.	-	.	.	.
CN(C)C1(CNC(=O)C2CCN(S(=O)(=O)c3cccc(C(F)(F)F)c3)CC2)CCCCC1	-	-	-	-	-
Cc1c(C)n(C)c2ccc(C(=O)NCCCN3CCN(c4ccccc4F)CC3)cc12	?	-	45µM	?	56µM
O=C(O)c1ccc2c(ccc3nn(-c4ccc(/C=C/c5ccc(-n6nc7ccc8cc(C(=O)O)ccc8c7n6)cc5[S+](=O)([O-])[O-])c([S+](=O)([O-])[O-])c4)nc32)c1	?	.	.	.	18µM
O=C(NC(Cc1ccccc1)C(=O)O)/C(=C/c1ccc([N+](=O)[O-])cc1)NC(=O)c1ccco1 (stereo not given)	-	-	?	-	-
COc1ccccc1CCNC(=O)CSc1ccc(-c2ccco2)nn1	-	-	28µM	50µM	-
CCSc1nc2c([nH]c3ccccc32)c(=O)n1-c1ccc(OC)cc1	-	-	-	-	-
COc1cc(C(=O)N2c3ccccc3CCC2C)cc(OC)c1OC (stereo not given)	-	-	-[0.501 µM]	-	-
C/C(CC(=O)NC1CCCCC1)=N\NC(=O)c1ccccc1C	-	-	39.8µM	-	-
CN1CC=C2C(C#N)=C(N)C(C#N)(C#N)[C@H](c3cccs3)[C@H]2C1	-	-	?	-	-
CCOC(=O)C1=CN(C(=O)OC(C)(C)C)C(CN2C(=O)COCC2=O)C1 (stereo not given)	?	.	.	.	-
O=c1c(-c2cccc(Cl)c2)nc2cncnc2n1Cc1ccccc1Cl	.	.	-[12.7 µM]	.	.
COc1ccc2c(c1)-c1nc(/N=C/c3ccccc3O)sc1CC2	?	-	?	?	?
NS(=O)(=O)c1ccc(CCNC(=O)c2ccc3nccnc3c2)cc1	70.8µM	?	.	.	39.8µM
COc1ccc(/C=C(/NC(=O)c2ccccc2)C(=O)N/N=C/c2cccs2)cc1OC	-	-	-	-	-
O=C(COc1cc(F)ccc1[N+](=O)[O-])Nc1cccc(S(=O)(=O)NC2=NCCC2)c1	-	-	3.2µM	-	-
CCOC(=O)c1c(NC(=O)COC(=O)/C=C/c2ccco2)sc2c1CC(C)(C)NC2(C)C	?	-	15.8µM	?	?
CCOC(=O)C1CCN(Cc2ccc(OC)cc2OC)CC1	?	-	?	?	1.8µM
SMILES	HP1b chromo inh	GLS inh	G9a inh	BAZ2B block	JMJD2A Tudor inh
Cc1nn(C)c(C)c1N=Cc1c(O)ccc2ccccc12	-	-	?	-	-
COc1cc(NC(=O)c2ccc(-c3ccc(F)c(F)c3)c3ccoc23)cc(OC)c1OC	.	-	.	.	.
CN(C)CCCN(C(=O)c1ccc(S(=O)(=O)N2CCc3ccccc3C2)cc1)c1nc2c(F)cccc2s1	-	-	-	-	-
Cc1cc(C)cc(Nc2ncc3c(n2)CC(c2ccco2)CC3=O)c1 (stereo not given)	?	-	?	-	89µM
O=C1CC(N2CCN(Cc3ccc4c(c3)OCO4)CC2)C(=O)N1c1cccc(Cl)c1 (stereo not given)	-	-	-	-	-
CCCCSCc1ccc(C(=O)O)o1	-	-	-	-	-
CSc1cccc(NC(=O)Nc2ccccc2C(N)=O)c1	-	-	-	-	-
CC(C)CN(C[C@@H](O)[C@H](Cc1ccccc1)NC(=O)O[C@H]1CO[C@H]2OCC[C@H]21)S(=O)(=O)c1ccc(N)cc1	.	-	-[12.7 µM]	.	.
COc1cc(C)c(C)cc1S(=O)(=O)Nc1cccc(-c2ccc(N3CCOCC3)nn2)c1	-	-	?	-	-
